Experiment [1] in a line: qHTS assay to identify small molecule antagonists of the sonic hedgehog signaling (Shh) pathway (AID 1259369). Further: nearly all actives have a fitted effect of over 45% in size. Further: potency means the concentration at half of the fitted maximal effect. Put shortly: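 For antagonist detection, the reporter line received test compounds together with conditioned medium, incubated 24hr at 37 C, 5% CO2, then luminescence was recorded following 30min room-temperature luciferase reagent incubation.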
On the technique in general: In qHTS, concentration-response curves come from the screen itself.

For experiment [2], the target named is Estrogen receptor beta (Homo sapiens) (UniProt Q92731). Description: qHTS assay to identify small molecule agonists of the estrogen receptor beta (ER-beta) signaling pathway (AID 1259377; active means well fitted activation curve with a large enough effect in the signal ratio in the repeat runs, not every such curve was filed as active; the % refers to the signal ratio). In a few lines:
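Ratiometric beta-lactamase FRET read-out came after 2 h substrate loading at room temperature. It followed 16 h compound treatment at 37C of GripTite HEK293T cells carrying a UAS-bla reporter, plated in 2% charcoal-stripped FBS medium.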

Experiment [3] is described as follows: qHTS assay to identify small molecule agonists of the androgen receptor (AR) signaling pathway in the presence of an antagonist - cell viability counter screen (AID 1259379; active means well fitted curve in the direction sought with a large enough effect in the repeat runs; an effect the other way counts as inactive or inconclusive;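 further: MDA-kb2 human breast cancer cells carrying an MMTV luciferase reporter; series mostly up to about 92 µM; nearly all actives have a fitted effect of over 25% in size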). Put shortly: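 Seed MDA-kb2 at 3,000 cells/well; incubate 5 hr, 37C, 0% CO2. Add nilutamide to 3.0uM final, then pin compounds at 15 concentrations. Incubate 16 hr. Add CellTiter-Fluor at 15 hr, read fluorescence after 1 hr.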

The nature of experiment [4]: qHTS assay to identify small molecule agonists of the estrogen receptor beta (ER-beta) signaling pathway - cell viability counter screen (AID 1259380; active means well fitted curve in the direction sought with a large enough effect in the repeat runs; an effect the other way counts as inactive or inconclusive; further: nearly all actives have a fitted effect of over 30% in size). Put shortly:
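CellTiter-Glo read, 30 min RT, same wells as bla assay; cells ER-beta-UAS-bla HEK293T; 16 hr compound, 37C; medium 2% charcoal-stripped FBS.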

Experiment [5] addresses Estrogen receptor (Homo sapiens) (UniProt P03372). Kind of experiment: qHTS assay to identify small molecule agonists of the estrogen receptor alpha (ER-alpha) signaling pathway in the presence of an antagonist (AID 1259383). Further: top concentration of the series differs between compounds; nearly all actives have a fitted effect of over 15% in size. Put shortly: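 Stably transfected VM7Luc4E2 reporter cells, kept 5 days in charcoal-stripped serum, received ICI-182,780 at 10.0nM final before compound addition. Following 22hr incubation at 37C and 5% CO2, luciferase signal was read by luminescence.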

A short description of experiment [6]: qHTS assay to identify small molecule agonists or antagonists of the thyroid stimulating hormone receptor (TSHR) signaling pathway - wild type cell line counter screen (AID 1259384). In a few lines:
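Wild-type Hek293 cells, 800/well, 18 h at 37C, then compound with Ro20-1724 for 30 min RT. cAMP by HTRF (cAMP-d2/anti-cAMP cryptate), 1 h RT, fluorescence read. 15 concentrations, triplicates.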

In experiment [7] the target is Thyrotropin receptor (Homo sapiens) (UniProt P16473). Description: qHTS assay to identify small molecule antagonists of the thyroid stimulating hormone receptor (TSHR) signaling pathway (AID 1259385). Further: nearly all actives have a fitted effect of over 20% in size. In a few lines: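 TSHR-HEK293 cells (800/well) plated 18 h, then compounds with Ro20-1724 and TSH at 1.5 ng/mL final, 30 min at room temperature. cAMP quantified by HTRF (cAMP-d2/anti-cAMP-cryptate, 1 h); 15 concentrations in triplicate.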
Sequence of Thyrotropin receptor (Homo sapiens) (P16473 whole entry, looked up): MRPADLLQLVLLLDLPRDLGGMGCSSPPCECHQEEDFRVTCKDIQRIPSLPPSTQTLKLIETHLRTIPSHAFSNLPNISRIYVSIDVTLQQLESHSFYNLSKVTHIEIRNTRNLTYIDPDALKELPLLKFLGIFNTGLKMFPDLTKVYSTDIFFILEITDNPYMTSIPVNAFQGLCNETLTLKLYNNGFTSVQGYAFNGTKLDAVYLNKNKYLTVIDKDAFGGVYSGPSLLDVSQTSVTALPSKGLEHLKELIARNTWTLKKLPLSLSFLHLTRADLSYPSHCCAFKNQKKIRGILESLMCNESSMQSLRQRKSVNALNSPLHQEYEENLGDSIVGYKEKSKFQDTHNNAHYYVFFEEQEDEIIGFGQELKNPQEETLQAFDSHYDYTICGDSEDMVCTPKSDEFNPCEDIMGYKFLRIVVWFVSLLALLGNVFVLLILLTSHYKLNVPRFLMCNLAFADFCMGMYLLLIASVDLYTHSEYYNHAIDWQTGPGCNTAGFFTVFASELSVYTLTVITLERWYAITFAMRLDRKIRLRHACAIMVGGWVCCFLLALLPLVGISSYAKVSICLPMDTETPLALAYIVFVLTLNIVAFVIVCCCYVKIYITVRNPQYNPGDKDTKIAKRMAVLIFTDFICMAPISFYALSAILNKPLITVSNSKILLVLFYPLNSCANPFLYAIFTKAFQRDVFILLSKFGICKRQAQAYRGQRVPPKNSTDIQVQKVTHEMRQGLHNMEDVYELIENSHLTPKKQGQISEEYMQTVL

Experiment [8] in a line: qHTS assay to identify small molecule agonists of the estrogen receptor alpha (ER-alpha) signaling pathway in the presence of an antagonist - cell viability counter screen (AID 1259386; active means well fitted curve in the direction sought with a large enough effect in the repeat runs; an effect the other way counts as inactive or inconclusive;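 further: series mostly up to about 92 µM; cells exposed to compounds for 22 h at 37 °C before the viability read; nearly all actives have a fitted effect of over 30% in size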). Put shortly: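 Viability counter screen using VM7Luc4E2 (full-length ER-alpha, four ERE-luciferase). The cells were treated with compounds alongside ICI-182,780 10.0nM for 22hr, and live-cell protease fluorescence was quantified with CellTiter-Fluor.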

Experiment [9] in a line: qHTS assay to identify small molecule antagonists of the progesterone receptor (PR) signaling pathway - cell viability counter screen (AID 1346798; active means well fitted curve in the direction sought with a large enough effect in the repeat runs; an effect the other way counts as inactive or inconclusive; further: nearly all actives have a fitted effect of over 50% in size; further: potency means the concentration at half of the fitted maximal effect). Put shortly:
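Cytotoxicity read as CellTiter-Glo luminescence (30 min, room temperature) in the same wells as the beta-lactamase readout. HEK293T PR-UAS-bla cells in charcoal-stripped 2% FBS received compound and R5020, then 16 h at 37C, 5% CO2.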

Experiment [10] is described as follows: qHTS assay to identify small molecule agonists of the progesterone receptor (PR) signaling pathway - cell viability counter screen (AID 1346799). Further: nearly all actives have a fitted effect of over 45% in size. Put shortly: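 Cytotoxicity measured by CellTiter-Glo luminescence (30 min, RT) in the same wells as the PR beta-lactamase agonist read. Those HEK293T cells had 16 h compound treatment at 37 C in 2% charcoal-stripped FBS medium.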

The nature of experiment [11]: qHTS assay to identify small molecule antagonists of the TGF-beta/Smad signaling pathway - cell viability counter screen (AID 1346824; active means well fitted curve in the direction sought with a large enough effect in the repeat runs; an effect the other way counts as inactive or inconclusive; further: nearly all actives have a fitted effect of over 50% in size). In a few lines: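 SBE-bla HEK 293T cells, incubated overnight, then compound plus 0.25 ng/mL TGF-beta1 (stock added) for 5 hr at 37 C. Viability was read in the same wells by CellTiter-Glo luminescence after 30 min at room temperature.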

The nature of experiment [12]: qHTS assay to identify small molecule agonists of the TGF-beta/Smad signaling pathway - cell viability counter screen (AID 1346829; active means well fitted curve in the direction sought with a large enough effect in the repeat runs; an effect the other way counts as inactive or inconclusive; further: top concentration of the series differs between compounds; nearly all actives have a fitted effect of over 45% in size). In a few lines:
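In parallel with the Smad reporter read, viability of HEK 293T cells stably carrying SBE-bla is quantified by ATP luminescence following 5 hr compound treatment.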

A short description of experiment [13]: qHTS assay to identify small molecule agonists of the TGF-beta/Smad signaling pathway (AID 1346859; active means well fitted activation curve with a large enough effect in the signal ratio in the repeat runs, not every such curve was filed as active; the % refers to the signal ratio; further: series mostly up to about 77 µM). Put shortly: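 Fluorescence (ex 405 nm; em 460 and 530 nm) was read 2 h after LiveBLAzer FRET substrate at RT. The preceding compound treatment of overnight-plated SBE-bla HEK293T cells lasted 5 h at 37 C.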
Experiment [14] addresses Thyrotropin-releasing hormone receptor (Homo sapiens) (UniProt P34981). Description: qHTS assay to identify small molecule antagonists of the thyrotropin-releasing hormone receptor (TRHR) signaling pathway (AID 1346877; active means well fitted inhibition curve with a large enough effect in the repeat runs, not every such curve was filed as active; further: series mostly up to about 51 µM). Put shortly: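 Following an 18 h incubation at 37 °C and a 2 h calcium dye load, TRHR-HEK293 cells were exposed to compound (5 min, room temperature) and challenged with TRH, 1 nM final.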

Experiment [15] has the same target. Description: qHTS assay to identify small molecule agonists of the thyrotropin-releasing hormone receptor (TRHR) signaling pathway (AID 1346891). Further: series mostly up to about 58 µM. Put shortly:
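Agonist-mode intracellular calcium readout: kinetic fluorescence over 3 min at 1 s intervals after compound addition to TRHR-HEK293 cells (18 h seeded, 2 h dye-loaded at 37 C). Fifteen concentrations, triplicates.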

The target of experiment [16] is Estrogen receptor beta (Homo sapiens) (UniProt Q92731). Description: qHTS assay to identify small molecule antagonists of the estrogen receptor beta (ER-beta) signaling pathway (AID 1259378; active means well fitted inhibition curve with a large enough effect in the signal ratio in the repeat runs, not every such curve was filed as active; the % refers to the signal ratio; further: potency means the concentration at half of the fitted maximal effect). Put shortly: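 ER-beta-UAS-bla HEK293T cells in 2% charcoal-stripped FBS medium treated with compound plus 1nM final 17-beta-estradiol for 16 hr at 37C. Beta-lactamase reporter read by FRET substrate fluorescence after 2 hours at room temperature.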
Sequence of Estrogen receptor beta (Homo sapiens) (Q92731 whole entry, looked up): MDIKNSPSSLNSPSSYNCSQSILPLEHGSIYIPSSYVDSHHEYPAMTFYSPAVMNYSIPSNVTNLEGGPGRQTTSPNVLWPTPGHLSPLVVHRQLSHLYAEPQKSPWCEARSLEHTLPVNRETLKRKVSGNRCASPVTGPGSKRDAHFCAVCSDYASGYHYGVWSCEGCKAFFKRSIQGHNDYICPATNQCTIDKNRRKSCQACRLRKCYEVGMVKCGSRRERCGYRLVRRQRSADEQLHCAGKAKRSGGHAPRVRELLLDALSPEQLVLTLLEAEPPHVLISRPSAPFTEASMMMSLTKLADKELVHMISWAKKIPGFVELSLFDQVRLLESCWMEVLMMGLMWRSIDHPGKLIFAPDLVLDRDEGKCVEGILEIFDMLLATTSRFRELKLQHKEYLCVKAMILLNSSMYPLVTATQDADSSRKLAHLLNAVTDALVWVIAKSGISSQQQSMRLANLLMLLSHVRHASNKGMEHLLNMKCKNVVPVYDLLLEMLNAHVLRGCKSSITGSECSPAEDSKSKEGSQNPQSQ

Experiment [17] has as its target Androgen receptor (Homo sapiens) (UniProt P10275). Kind of experiment: qHTS assay to identify small molecule agonists of the androgen receptor (AR) signaling pathway in the presence of an antagonist (AID 1259381). Further: nearly all actives have a fitted effect of over 15% in size. Put shortly: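 Test compounds at 15 concentrations were incubated for 16hr with MDA-kb2 reporter cells in presence of 3.0uM nilutamide (final). Signal: ONE-Glo luciferase luminescence.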

For experiment [18], the target named is Progesterone receptor (Homo sapiens) (UniProt P06401). Description: qHTS assay to identify small molecule agonists of the progesterone receptor (PR) signaling pathway (AID 1346784). Further: nearly all actives have a fitted effect of over 30% in size. In a few lines:
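Agonist qHTS: compounds pinned onto 3,000 PR-UAS-bla HEK 293T cells per well in charcoal-stripped serum medium, 16hr at 37C, then beta-lactamase activity measured by LiveBLAzer FRET fluorescence after 2 hours at room temperature.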

Experiment [19] in a line: qHTS assay to identify small molecule antagonists of the estrogen receptor beta (ER-beta) signaling pathway - cell viability counter screen (AID 1259382; active means well fitted curve in the direction sought with a large enough effect in the repeat runs; an effect the other way counts as inactive or inconclusive; further: series mostly up to about 92 µM; nearly all actives have a fitted effect of over 55% in size). Put shortly: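 In this multiplexed counter screen, cells were seeded at 2,000 per well in medium with 2% charcoal-stripped FBS and incubated 6 hr before compound and 1nM final E2 were added. Sixteen hours later, ATP-based luminescence reported viability.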

The target in experiment [20] is Progesterone receptor (Homo sapiens) (UniProt P06401). Kind of experiment: qHTS assay to identify small molecule antagonists of the progesterone receptor (PR) signaling pathway (AID 1346795; active means well fitted inhibition curve with a large enough effect in the signal ratio in the repeat runs, not every such curve was filed as active; the % refers to the signal ratio). In a few lines: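 Antagonist mode with agonist R5020 at 1 nM final and 16 hr incubation at 37C. Reporter was beta-lactamase driven by UAS in HEK293T (PR-UAS-bla), 2% charcoal-stripped serum; signal from LiveBLAzer FRET substrate, 2 hr at room temperature.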
Sequence of Progesterone receptor (Homo sapiens) (P06401 whole entry, looked up): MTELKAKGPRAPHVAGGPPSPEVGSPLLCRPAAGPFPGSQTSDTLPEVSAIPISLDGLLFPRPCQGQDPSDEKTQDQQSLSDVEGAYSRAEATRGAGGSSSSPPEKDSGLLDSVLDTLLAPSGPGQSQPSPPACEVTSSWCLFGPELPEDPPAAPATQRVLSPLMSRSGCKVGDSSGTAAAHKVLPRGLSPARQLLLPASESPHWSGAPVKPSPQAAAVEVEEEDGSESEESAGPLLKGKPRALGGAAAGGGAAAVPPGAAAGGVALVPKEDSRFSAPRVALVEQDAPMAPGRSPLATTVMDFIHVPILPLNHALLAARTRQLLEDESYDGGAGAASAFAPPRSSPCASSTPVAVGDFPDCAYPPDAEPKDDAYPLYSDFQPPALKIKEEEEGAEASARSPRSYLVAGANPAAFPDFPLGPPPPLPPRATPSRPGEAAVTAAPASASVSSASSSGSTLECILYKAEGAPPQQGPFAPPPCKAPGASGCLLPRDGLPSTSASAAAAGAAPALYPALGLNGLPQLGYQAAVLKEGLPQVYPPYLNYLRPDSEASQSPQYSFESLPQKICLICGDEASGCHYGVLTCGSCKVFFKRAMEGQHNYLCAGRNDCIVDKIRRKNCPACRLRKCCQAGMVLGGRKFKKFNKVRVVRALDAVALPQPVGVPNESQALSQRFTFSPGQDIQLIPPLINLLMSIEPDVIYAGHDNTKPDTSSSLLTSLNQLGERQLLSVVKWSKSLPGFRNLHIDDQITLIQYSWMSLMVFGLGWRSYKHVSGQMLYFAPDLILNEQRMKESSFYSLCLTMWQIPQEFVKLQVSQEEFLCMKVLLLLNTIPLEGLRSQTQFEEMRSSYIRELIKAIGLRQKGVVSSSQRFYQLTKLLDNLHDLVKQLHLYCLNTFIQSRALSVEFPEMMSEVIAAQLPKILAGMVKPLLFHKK

Each structure is given as a SMILES string. Values without a mark were called inactive. Results filed as inconclusive are left out. Calls of active or inactive are those of the source. Unless noted, the call rests on the fitted dose curve.

For eight molecules, Potency and outcome results are on record in PubChem BioAssay (Tox21).

Sequence of Thyrotropin-releasing hormone receptor (Homo sapiens) (P34981 whole entry, looked up): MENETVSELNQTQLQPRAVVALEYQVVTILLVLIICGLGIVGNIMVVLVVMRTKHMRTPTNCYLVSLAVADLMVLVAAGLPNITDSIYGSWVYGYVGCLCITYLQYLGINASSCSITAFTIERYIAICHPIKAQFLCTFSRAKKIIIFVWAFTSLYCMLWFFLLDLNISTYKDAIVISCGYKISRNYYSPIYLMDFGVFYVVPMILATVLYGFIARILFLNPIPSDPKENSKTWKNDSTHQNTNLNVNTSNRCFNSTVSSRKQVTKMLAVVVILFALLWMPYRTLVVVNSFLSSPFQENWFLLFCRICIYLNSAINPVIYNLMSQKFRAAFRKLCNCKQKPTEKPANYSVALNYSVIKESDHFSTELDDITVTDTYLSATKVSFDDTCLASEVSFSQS
Sequence of Estrogen receptor (Homo sapiens) (P03372 whole entry, looked up): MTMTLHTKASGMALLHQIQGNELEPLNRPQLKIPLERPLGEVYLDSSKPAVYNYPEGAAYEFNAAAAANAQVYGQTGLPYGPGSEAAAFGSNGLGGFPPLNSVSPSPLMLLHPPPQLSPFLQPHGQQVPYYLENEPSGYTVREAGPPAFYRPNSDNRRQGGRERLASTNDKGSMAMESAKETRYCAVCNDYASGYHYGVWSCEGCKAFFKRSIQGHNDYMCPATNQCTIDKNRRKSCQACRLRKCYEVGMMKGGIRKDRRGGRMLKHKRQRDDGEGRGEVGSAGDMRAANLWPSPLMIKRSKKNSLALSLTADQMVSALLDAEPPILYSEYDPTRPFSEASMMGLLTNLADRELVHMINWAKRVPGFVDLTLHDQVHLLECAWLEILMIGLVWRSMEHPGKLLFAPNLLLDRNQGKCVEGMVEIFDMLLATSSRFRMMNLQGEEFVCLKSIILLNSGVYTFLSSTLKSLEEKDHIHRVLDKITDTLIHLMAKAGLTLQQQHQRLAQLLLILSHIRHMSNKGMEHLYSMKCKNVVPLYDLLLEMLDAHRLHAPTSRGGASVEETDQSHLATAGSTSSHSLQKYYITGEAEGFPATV
Sequence of Androgen receptor (Homo sapiens) (P10275 whole entry, looked up): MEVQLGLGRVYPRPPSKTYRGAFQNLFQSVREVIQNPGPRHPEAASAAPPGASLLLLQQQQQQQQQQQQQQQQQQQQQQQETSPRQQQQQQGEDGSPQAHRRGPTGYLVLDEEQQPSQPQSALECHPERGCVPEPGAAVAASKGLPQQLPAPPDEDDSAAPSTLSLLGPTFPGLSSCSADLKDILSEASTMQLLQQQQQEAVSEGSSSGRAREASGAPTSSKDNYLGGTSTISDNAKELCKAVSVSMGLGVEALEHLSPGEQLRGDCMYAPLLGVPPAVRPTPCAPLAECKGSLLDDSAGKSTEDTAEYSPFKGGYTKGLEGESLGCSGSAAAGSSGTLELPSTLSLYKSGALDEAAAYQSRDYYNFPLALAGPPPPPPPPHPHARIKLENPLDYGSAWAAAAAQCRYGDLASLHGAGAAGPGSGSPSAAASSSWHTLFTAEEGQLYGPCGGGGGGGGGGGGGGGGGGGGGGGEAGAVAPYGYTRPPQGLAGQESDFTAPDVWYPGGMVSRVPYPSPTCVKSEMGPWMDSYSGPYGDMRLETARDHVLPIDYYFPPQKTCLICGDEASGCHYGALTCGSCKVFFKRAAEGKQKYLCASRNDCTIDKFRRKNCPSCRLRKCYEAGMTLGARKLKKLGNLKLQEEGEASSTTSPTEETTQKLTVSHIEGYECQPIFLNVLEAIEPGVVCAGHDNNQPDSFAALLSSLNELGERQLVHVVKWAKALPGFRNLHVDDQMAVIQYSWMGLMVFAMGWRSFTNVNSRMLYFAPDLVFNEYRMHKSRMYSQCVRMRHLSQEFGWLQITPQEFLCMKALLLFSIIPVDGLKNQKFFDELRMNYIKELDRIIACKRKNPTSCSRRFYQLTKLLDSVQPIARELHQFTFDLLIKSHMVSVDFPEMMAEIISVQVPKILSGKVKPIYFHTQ

As for `CCCCNC(=S)NCCCC`, the Potency result in [1], in experiment [3], in experiment [4], in experiment [5], in experiment [7] and in experiment [8] was “inactive” throughout. Moreover, the Potency result in experiment [10] and in experiment [15] was “inactive” each time. Further, the call in experiment [2], in [6], in experiment [11], in [12], in experiment [13] and in [14] was inactive. In addition, the Potency in experiment [9] was 9.69 µM (active).

With `CCC(=O)c1ccc2c(c1)N(CCCN(C)C)c1ccccc1S2`, the Potency result in experiment [1], in experiment [17], in [8], in experiment [18], in experiment [9] and in [10] was “inactive” in each case. Further, the Potency entry in experiment [15] was “inactive”. The molecule was classed as inactive in experiment [2], in experiment [11], in [12], in experiment [13] and in experiment [14]. Moreover, the Potency in [16] is 26.6 µM (active).

`COc1ccc(Nc2ccc(OC)cc2)cc1`: the Potency entry in [1], in experiment [16], in experiment [5], in [7], in experiment [18] and in [10] was “inactive” throughout. The result in [2], in experiment [19], in experiment [6], in experiment [11], in [13] and in experiment [14] was inactive.

For `COc1ccc(S(=O)(=O)Nc2nnc(CC(C)C)s2)cc1`, the Potency entry in experiment [1], in experiment [16], in experiment [3], in experiment [5], in [8] and in experiment [18] was “inactive” in each case. The Potency entry in [20], in experiment [10] and in experiment [15] was “inactive” in each case. Further, the outcome in [2], in experiment [11], in experiment [12], in [13] and in [14] was inactive.

For the molecule `C=CCc1cc(OC)c(O)c(C(=O)NCCO)c1`, the Potency result in [1], in [3], in experiment [4], in [5], in experiment [7] and in [8] was “inactive” each time. For the same molecule, the Potency entry in [18], in experiment [20], in experiment [9] and in [10] was “inactive” each time. The molecule was classed as inactive in [19], in experiment [6], in experiment [11], in experiment [12] and in experiment [13].

On to `C[C@@H](N)C(=O)O`, for which the Potency in experiment [1] is 21.1 µM (active). Moreover, the Potency result in experiment [3], in experiment [4], in experiment [17], in experiment [7], in experiment [8] and in experiment [18] was “inactive” each time. In addition, the Potency result in experiment [20], in experiment [9] and in [10] was “inactive” in each case. The call in experiment [19], in experiment [6], in experiment [11], in experiment [12] and in experiment [13] was inactive.

In the case of `CCCNC(C)C(=O)Nc1c(C)csc1C(=O)OC` (stereo not drawn), the Potency entry in experiment [1], in experiment [3], in [4], in [5], in experiment [7] and in experiment [8] was “inactive” in each case. The Potency entry in experiment [18], in [9] and in [10] was “inactive” throughout. Also, the outcome in experiment [19], in [6], in experiment [11], in [12] and in [13] was inactive.

Take `CCCc1c2oc(C(=O)O)cc(=O)c2cc2c(=O)cc(C(=O)O)n(CC)c12`: the Potency entry in [1], in experiment [3], in [4], in experiment [5], in experiment [7] and in experiment [8] was “inactive” throughout. The Potency result in [18], in experiment [20], in [9] and in experiment [10] was “inactive” each time. Further, the molecule was classed as inactive in experiment [19], in experiment [6], in experiment [11], in experiment [12] and in [13].
